Rv3671c inh: inhibitors of M. tuberculosis serine protease Rv3671c; P9WHR9; inhibition, % at 5.96 µM; 320,000 tested, 0.048% active; in the data active = inhibition above about 38%;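 also: extracellular domain of Rv3671c used as enzyme; 0% = enzyme with DMSO and 100% = no enzyme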
Mtb bLac sens: beta-lactam sensitization of Mtb H37Rv | inhibition, % at 25 µM | 330,000 tested, 0.27% active | M. tuberculosis H37Rv growth with meropenem, percent inhibition; call rule not given here;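 also: growth measured after seven days incubation then overnight dye step; 0% = bacteria only wells and 100% = bacteria with antibiotic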
FBA Mtb inh: Mtb fructose-bisphosphate aldolase inhibition; inhibition, % at 1 µM; 360,000 tested, 2.3% active; P9WQA3; purified M. tuberculosis FBA, fluorescence read-out;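 also: 0% = vehicle and 100% = reference inhibitor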
UGM FP inh: blocks M. tuberculosis UGM enzyme. P9WIQ1. inhibition, % at 10 µM. purified UGM, fluorescence polarization probe displacement. AID 504406. 320,000 tested, 0.06% active; in the data active = inhibition above about 10%, passing the limit was not always enough
Target sequence (P9WIQ1 whole entry, looked up): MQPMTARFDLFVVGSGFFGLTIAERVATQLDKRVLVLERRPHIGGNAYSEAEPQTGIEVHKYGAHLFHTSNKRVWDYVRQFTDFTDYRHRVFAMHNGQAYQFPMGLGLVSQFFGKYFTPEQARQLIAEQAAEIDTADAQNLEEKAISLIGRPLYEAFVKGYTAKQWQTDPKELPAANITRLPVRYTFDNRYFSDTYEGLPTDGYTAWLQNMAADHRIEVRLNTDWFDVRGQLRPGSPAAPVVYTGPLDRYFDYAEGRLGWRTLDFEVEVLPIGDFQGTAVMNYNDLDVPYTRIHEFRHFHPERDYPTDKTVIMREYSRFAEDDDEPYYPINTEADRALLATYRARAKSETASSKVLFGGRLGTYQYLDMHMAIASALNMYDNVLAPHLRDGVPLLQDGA
FadD28 binding: M. tuberculosis FadD28 bisubstrate binding inhibition. AID 588549. 360,000 tested, 0.22% active. FadD28 bisubstrate probe binding, fluorescence polarization. inhibition, % at 12.5 µM; in the data active = inhibition above about 8.5%, passing the limit was not always enough
GDH-TPI counter-1: GDH-TPI coupled enzyme inhibition counter-screen; GDH-TPI coupled enzyme counterscreen, NADH absorbance; inhibition, % at 4.8 µM; 360,000 tested, 1.2% active; AID 588335; in the data active = inhibition above about 30%;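 also: 0% = DMSO wells and 100% = wells lacking the enzyme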
Mtb FBA confirm: Mtb FBA inhibition, confirmed | shares compounds with FBA Mtb inh | purified M. tuberculosis FBA, fluorescence read-out | inhibition, % at 1 µM | 5,600 tested, 78% active | AID 651616;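 also: 0% = vehicle wells and 100% = reference inhibitor wells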
GDH-TPI counter-2: GDH-TPI inhibition counter-screen for FBA inhibitors | shares compounds with FBA Mtb inh | GDH-TPI coupled enzyme counterscreen, fluorescence | inhibition, % at 1 µM | 5,600 tested, 81% active | AID 652141; in the data active = inhibition above about 10%
An asterisk follows results filed as active; u = inconclusive; x = not tested or not shown; + = active, no number. Only some compounds are listed: those with a hit (about 3.7% of all), similar ones and a draw of the others. Rule as the data show it, unless noted: active = inhibition above about 27%; inactive = the rest.

SMILES	Rv3671c inh	Mtb bLac sens	FBA Mtb inh	UGM FP inh	FadD28 binding	GDH-TPI counter-1	Mtb FBA confirm	GDH-TPI counter-2
CN(Cc1ccccc1)C(=O)c1[nH]c(C(F)(F)F)nc1-c1ccccc1	x	x	5	x	-1	x	x	x
CC(=O)Nc1nnc([N+](=O)[O-])s1	x	x	-2	x	-2	5	x	x
CC(C)c1ccc(OCCCCN2CCCCC2)cc1	0	-4	98*	1	-2	-1	130*	106*
COc1ccc2oc(C(=O)OCC(=O)NCCc3ccccc3)c(C)c2c1	-13	-12	32*	2	0	8	58*	43*
COc1ccc2nc3oc(C(=O)NCCCOC(C)C)cc3cc2c1	-6	-7	111*	4	-4	13	7	2
CCOc1ccc(-c2nnc(-c3ccco3)o2)cc1OCC	0	-3	74*	1	1	8	130*	119*
Cc1oc2c(CN3CCOCC3)c(O)ccc2c(=O)c1-c1ccccc1	-8	7	98*	-1	-2	24	+	+
CCOC(=O)Nc1nnc(-c2ccccc2OC)s1	-7	-13	42*	0	-2	11	137*	98*
COc1cc(/C=C2/C(C)=C(C#N)c3nc(N)c(C#N)c(C)c32)ccc1OCC(=O)O	0	-1	x	2	x	x	x	x
C=CCNc1nc(-c2ccc([N+](=O)[O-])cc2)cs1	6	12	3	-1	0	16	x	x
Cc1[nH]c(C(=O)N/N=C/c2ccc(N(C)C)cc2)c(C)c1C(=O)N/N=C/c1ccc(N(C)C)cc1	4	8	28*	-2	0	45*	60*	44*
Nc1ccn(CCCNC2CCN(Cc3ccccc3)CC2)c(=O)n1	x	x	-1	x	-2	5	x	x
Cc1cccnc1C(NC(=O)C1CCN(CCOc2ccc(F)cc2)CC1)c1ccc(F)cc1 (stereo unspecified)	x	x	3	x	-3	8	x	x
COc1cc(C(=O)O)nc(OC)n1	4	-1	-4	-1	-3	-2	x	x
Cc1ccc(S(=O)(=O)Oc2ccccc2[N+](=O)[O-])cc1	x	x	-1	x	-2	9	x	x
Cc1cc2[nH]c(=O)c(=O)[nH]c2cc1S(=O)(=O)NCc1ccccc1	-2	0	33*	0	-5	7	72*	65*
CCOC1=C2CN(S(=O)(=O)c3ccccc3)[C@H](c3ccccc3)C[C@H]2n2c(=O)n(-c3ccccc3)c(=O)n2C1	x	x	-4	x	-3	x	x	x
COc1ccc2ccc(=O)oc2c1	9	-11	68*	0	-3	16	88*	82*
COc1cccc(/C=C/C(=O)NNC(=O)c2ccco2)c1OC	-3	2	3	-2	-2	11	x	x
O=C1NC(c2ccco2)Nc2ccccc21 (stereo unspecified)	1	-3	43*	-1	-3	2	57*	49*
COc1ccc([C@H]2CC(=O)C=C(c3cccc4c3sc3ccccc34)C2)cc1OC	-34	54	0	3	0	20	x	x
Nc1nc(N)c2cc(Sc3ccc4ccccc4c3)ccc2n1	34	99	9	0	-3	6	x	x
COc1cc2c(C#N)c(N3CCCC3)nc(N)c2c(N)n1	0	14	5	3	0	15	x	x
COc1cc2c(cc1OC)CN(Cc1ccc(F)cc1)CC2	11	0	43*	-1	0	1	64*	45*
CCOC(=O)CCSc1nc(C)c2cc(C)c(C)cc2n1	4	96	2	0	-1	-3	x	x
SMILES	Rv3671c inh	Mtb bLac sens	FBA Mtb inh	UGM FP inh	FadD28 binding	GDH-TPI counter-1	Mtb FBA confirm	GDH-TPI counter-2
COC(=O)c1cc(OC)nc2c1c(=O)n(C)c(=O)n2C	8	-6	110*	1	-1	7	x	+
Cc1ccsc1/C=N/Nc1nc2ccccc2s1	-4	-2	0	x	4	20	x	x
c1ccc2c(-c3nc4ccccc4[nH]3)cccc2c1	x	x	107*	x	-5	0	80*	42*
O=C1CN(C(=O)/C=C/c2ccc(Br)cc2)CCN1	x	-5	0	-4	x	3	x	x
Cc1oc2ccc(OC(C(=O)O)c3ccccc3)cc2c1C(=O)O (stereo unspecified)	10	u	3	8	0	3	x	x
Cc1ccc2oc(-c3cccc(NC(=O)C4CCCO4)c3)nc2c1 (stereo unspecified)	5	17	51*	-1	-3	9	120*	98*
O=C(Nc1ccccc1F)C1CCCN(S(=O)(=O)c2ccc(-n3cnnn3)cc2)C1 (stereo unspecified)	0	1	85*	3	0	-3	119*	87*
CCC(=O)N1CCC1(C)C(=O)NCc1ccc(SC)cc1 (stereo unspecified)	x	x	-4	x	-4	0	x	x
COc1ccc(-c2noc(CCC(=O)NCC3CCCO3)n2)cc1OC (stereo unspecified)	-3	6	-3	0	-3	5	x	x
CCCn1c2ccccc2c2nnc(SCC(=O)OCC)nc21	0	x	52*	-1	-3	25	38*	64*
COCCn1c(-c2ccc(-c3ccc([N+](=O)[O-])cc3Br)o2)nc2c1c(=O)[nH]c(=O)n2CC(C)C	-16	9	3	-2	-2	4	x	x
Cc1c(Cc2ccccc2)c(=O)oc2cc(OCC(=O)NCc3ccccn3)ccc12	-9	1	78*	2	-2	13	88*	70*
O=C1N[C@H](Cc2ccccc2)COC(=O)[C@H](Cc2ccc(F)cc2)CC/C=C/C[C@@H]1CC(=O)N(CCO)Cc1ccccc1	-2	19	4	-5	-5	8	x	x
COc1cccc(CNC(=O)c2ccc3c(c2)N(C)CCS3)c1OC	2	-1	88*	-2	-4	-9	49*	45*
COCc1cc(C)nc2sc(C(=O)Nc3ccccc3OC)c(N)c12	-3	4	1	-1	-4	3	x	x
O=c1c2ccccc2sc2ccc(NCCCN3CCOCC3)cc12	1	1	7	-1	1	2	x	x
Cc1ccc(C(=O)Nc2ccncc2)cc1S(=O)(=O)N1CCCCC1	x	x	3	x	-7	12	x	x
O=C(COc1ccc2ccc(=O)oc2c1)NC(Cc1ccc(Cl)cc1)C(=O)O (stereo unspecified)	2	-2	18	1	-4	14	x	x
CCCCCCc1cc2cc(C(=O)OCC)c(=O)oc2cc1O	11	-1	44*	-1	-2	9	136*	97*
COc1ccc2c(c1)CCc1cnc(N)nc1-2	-3	90	106*	-5	0	30	-3	-2
